The values that follow come from PubChem BioAssay (Tox21).

The structures appear in SMILES notation. Results filed as inconclusive are left out. A call without a number means that no potency is given here. Calls of active or inactive are those of the source. Calls follow the shape of the dose curve; as a rule, active = well fitted cell-killing curve with a large enough effect in the repeat runs; inconclusive = weak or mixed curves, or effect the other way; inactive = flat fitted curve, though single readings scatter.
Potency is read from the fitted curve at half-maximal effect.

A short description of this assay: cAMP Responsive Elements (CRE) small molecule antagonists, cell-based qHTS assay: qHTS cell viability counter screen (AID 2060913). Also: nearly all actives have a fitted effect of over 40% in size. Particulars: CRE-bla HEK293T viability, CellTiter-Glo luminescence, 5 h; series mostly up to 92.4 µM. The essentials: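 CRE-bla HEK293T cells were seeded in assay medium with 10% dialyzed FBS, incubated 18 hrs at 37 C, then exposed to compounds plus 0.25 uM final NKH477 for 3 hrs. Viability was read by CellTiter-Glo luminescence after 30 min, in the same wells.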
A general note: In qHTS, concentration-response curves come from the screen itself.
For the molecule `Clc1ccc(Cl)c(Cl)c1`, the Potency result was “inactive”.
For `CCN1CCC2(CC1)COc1cc3c(cc12)N(C(=O)c1ccc(-c2ccc(-c4nnc(C)o4)cc2C)cc1)CC3` the value was 56.4 µM (active); for `CCN(CC)C(=O)[C@@H]1C=C2c3cccc4[nH]cc(c34)C[C@H]2N(C)C1`, “inactive”; for `O=C/C(Cl)=C(/Cl)C(=O)O`, “inactive”.
For `O.O.O.O.O.O.O.O=S(=O)([O-])[O-].[Co+2]` the value was “inactive”; for `CC[N+]1(C)CCCC1`, “inactive”.
With `O=C(O)c1ccccc1C(=O)Nc1cccc2ccccc12` the entry was “inactive”.
For the molecule `O=C(N[C@@H]1N=C(c2ccccc2F)c2cccc3c2N(CC3)C1=O)c1cc2ccccc2[nH]1`, the Potency entry is “inactive”.
For `CNC(=O)O/N=C(\C)C(C)S(C)(=O)=O` (centres undefined) the value was “inactive”.
For `CC(C)[C@H](C(=O)OC(C#N)c1cccc(Oc2ccccc2)c1)c1ccc(OC(F)F)cc1` (some centres undefined) the value was “inactive”.
As for `ClCCN1CCCC1`, the Potency result is “inactive”.
Turning to `Nc1c(Br)cc([N+](=O)[O-])cc1[N+](=O)[O-]`, the Potency entry was “inactive”.
With `CC(C)[N+](C)(CCC(C(N)=O)(c1ccccc1)c1ccccc1)C(C)C` the entry was “inactive”; with `CNC(=O)Oc1ccccc1C1OCCO1`, “inactive”; with `Clc1ccc(-c2ccc(Cl)c(Cl)c2Cl)c(Cl)c1Cl`, “inactive”.
With `CCOP(=S)(OCC)SCSc1cc(Cl)ccc1Cl` the entry was “inactive”; with `CC(Oc1cc(Cl)c(Cl)cc1Cl)C(=O)O` (centres undefined), “inactive”; with `CC(Cc1ccccc1)NCc1ccccc1Cl` (centres undefined), “inactive”.
As to `ClC=C(Cl)Cl`, the Potency entry is “inactive”.
For `OCCSSCCO` the value was “inactive”; for `[CH3][Sn]([CH3])([Cl])[Cl]`, “inactive”.
With `O=C(O)C(Br)(Br)Br` the entry was “inactive”; with `ClCCCCl`, “inactive”; with `ClCCCN1CCN(c2cccc(Cl)c2)CC1`, “inactive”.
Regarding `NC(=O)CCl`, the Potency result is “inactive”.
With `O=C(O)c1ccc2[nH]cc(CCCCN3CC=C(c4ccccc4)CC3)c2c1` the entry was “inactive”.
In the case of `C=C(C#N)CCC#N`, the Potency entry is “inactive”.
For `COP(=S)(OC)Oc1ccc([N+](=O)[O-])c(C)c1` the value was “inactive”.
For `CCCCSP(=O)(SCCCC)SCCCC`, the Potency result was “inactive”.
`CCC[CH2][Sn]([Cl])([Cl])[Cl]`: the Potency entry was “inactive”.
For `CCC(C)Br` (centres undefined) the value was “inactive”; for `O=C(NC(=O)c1c(F)cccc1F)Nc1ccc(Oc2ccc(C(F)(F)F)cc2Cl)cc1F`, “inactive”.
With `CN=C=O` the entry was “inactive”; with `O=Cc1cccc(Oc2ccccc2)c1`, “inactive”; with `CCN1CCCC1CNC(=O)C(O)(c1ccccc1)c1ccccc1` (centres undefined), “inactive”.
For `CCCCCCCCCC[N+](C)(C)CCCCCCCCCC` the value was 30.6 µM (active); for `Cc1cc(C(C)(C)c2ccc(O)c(C)c2)ccc1O`, “inactive”; for `O=[N+]([O-])/C=C/c1ccccc1`, “inactive”.
Consider `CCCSP(=S)(OCC)Oc1ccc(SC)cc1` (centres undefined), for which the Potency entry was “inactive”.
